# Results reported in PubChem BioAssay (Tox21).
# Records with an inconclusive call do not appear. Calls of active or inactive are those of the source. Calls come from the whole dose curve; as a rule, active = well fitted activation curve with a large enough effect in the repeat runs; inconclusive = weak or mixed curves; inactive = flat fitted curve, though single readings scatter.
# Target: Nuclear receptor subfamily 1 group I member 2 (Homo sapiens) (UniProt O75469)
# Test: Human pregnane X receptor (PXR) activation by small molecules, qHTS assay (AID 1346985); note: nearly all actives have a fitted effect of over 40% in size
# Conditions: DPX-2 HepG2 CYP3A4-luciferase, 24 h; series mostly up to 38.3 µM; activation: at the top concentration
# Description: National Center for Advancing Translational Sciences [NCATS]
# NIH Chemical Genomics Center [NCGC]
# U.S. Environmental Protection Agency [EPA]
# National Institutes of Environmental Health Sciences [NIEHS]
# National Toxicology Program [NTP]
# The Pregnane X receptor (PXR), a ligand activated nuclear receptor plays a critical role in the regulation of genes involved in drug metabolism and transporters. Activation of PXR may be involved in the unwanted adverse drug-drug interactions. […] Therefore, identification of compounds with the potential for PXR activation can be of importance in improving the efficacy of drugs with less toxicity and avoiding drug-drug interactions.
# DPX-2 (Puracyp, Inc.) cell lines, used for screening against human PXR activation has HepG2 cells co-transfected with a PXR response element and a luciferase construct containing CYP3A4 promoter. Increase in luciferase activity can be used to identify the compounds that activate the PXR pathway.
# DPX-2 cells were dispensed at 2,000 cells per well in 5uL of assay medium into white, solid-bottom 1536-well plates using a Multidrop Combi dispenser (Thermo Scientific). The assay plates were incubated at 37C for 5hr before transferring 23nL of test compounds dissolved in DMSO and positive control via Pintool station (Wako). The assay plates were incubated at 37C for 24hr. Then 5ul One-Glo assay reagent (Promega) was added to each plate by a Flying Reagent Dispenser (FRD, Aurora Discovery) and following 30 min incubation at room temperature, luciferase activity was quantified on a ViewLux plate reader (Perkin Elmer).
# % is set by controls: 0 for no effect and ±100 for the full control effect; potency is the fitted concentration of half-maximal effect.
Compound,activation,Potency
O=C(NC(=O)c1c(F)cccc1F)Nc1cc(Cl)c(OC(F)(F)C(F)C(F)(F)F)cc1Cl (stereo not given),5.75% (inactive),
OC(O)C(Cl)(Cl)Cl,-8.96% (inactive),
O=[N+]([O-])c1ccc([As](=O)(O)O)cc1,-5.49% (inactive),
O=[N+]([O-])c1ccccc1,17.3% (inactive),
Nc1ccccc1C(=O)O,-2.03% (inactive),
Clc1ccc(Cl)cc1,-2.29% (inactive),
C#CCN(C)[C@H](C)Cc1ccccc1,15% (inactive),
CCOC(=O)c1ccccc1C(=O)OCC,7.46% (inactive),
Clc1ccccc1Cl,0.996% (inactive),
CC1OC(C)OC(C)O1 (stereo not given),,inactive
CC(C)=C[C@@H]1[C@@H](C(=O)OCc2coc(Cc3ccccc3)c2)C1(C)C,,22.4 µM (active)
C[C@]12CC[C@H]3[C@@H](CC[C@@]45O[C@@H]4C(O)=C(C#N)C[C@]35C)[C@@H]1CC[C@@H]2O,6.91% (inactive),
O=C(O)c1ccccn1,-4.49% (inactive),
O=c1n(Cl)c(=O)n(Cl)c(=O)n1Cl,-7.03% (inactive),
CN(C)[C@@H]1C(=O)C(C(N)=O)=C(O)[C@@]2(O)C(=O)C3=C(O)c4c(O)cccc4[C@@](C)(O)[C@H]3C[C@@H]12,-11.1% [at 17.1 µM] (inactive),
